Data taken from PubChem BioAssay (NCI).
About 83,000 compounds went through this panel and 20% of them were active in at least one assay; those are over-represented in the sample as a whole.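 The test compound was applied at a single concentration to cells in 96-well plates for 48 hours, and percent growth was recorded.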 Active and inactive are the calls of the source. The calls were made as follows: active = growth percent below 10; inactive = the rest.

How the values were obtained:
Assay in all cases: NCI-60 one-dose screen, 48 h (100 = growth as untreated, 0 = no growth, -100 = all killed)
Details in all cases: 10 µM unless noted
T-47D breast = test system: T-47D breast
BT-549 breast = test system: BT-549 breast
MDA-MB-435 melanoma = test system: MDA-MB-435 melanoma
SW-620 colon = test system: SW-620 colon
MCF7 breast = test system: MCF7 breast
HCT-116 colon = test system: HCT-116 colon
HCC-2998 colon = test system: HCC-2998 colon
KM12 colon = test system: KM12 colon

Measured: growth

FC(F)(F)c1ccccc1-c1cn2c(ccc3ccccc32)n1
active: MDA-MB-435 melanoma -25.3%
inactive: T-47D breast 104% | BT-549 breast 80.8% | SW-620 colon 44.2% | MCF7 breast 77.4% | HCT-116 colon 74.9% | HCC-2998 colon 99.2% | KM12 colon 87%

Cc1ccc(C(=O)C2=Cc3cc4ccccc4n3Cc3cnnn32)cc1
inactive: T-47D breast 77.8% | BT-549 breast 89.4% | MDA-MB-435 melanoma 71.7% | SW-620 colon 105% | MCF7 breast 90.9% | HCT-116 colon 94.1% | HCC-2998 colon 98.7% | KM12 colon 83.4%

COc1cc(/C=C/C(=O)c2ccc(Nc3ncnc4cc(OC)c(OC)cc34)cc2)cc(OC)c1
inactive: T-47D breast 100% | BT-549 breast 105% | MDA-MB-435 melanoma 51.8% | SW-620 colon 109% | MCF7 breast 73% | HCT-116 colon 30.8% | HCC-2998 colon 106% | KM12 colon 82.9%

CN1C(=O)N(C)C2C1NN=c1s/c(=C\c3cccnc3)c(=O)n12 (centres undefined)
inactive: T-47D breast 91.2% | BT-549 breast 79.9% | SW-620 colon 59.1% | MCF7 breast 51.6% | HCT-116 colon 75.9% | HCC-2998 colon 92.2% | KM12 colon 53.8%
active: MDA-MB-435 melanoma 8.5%

COc1cc(C2NN=C3c4ccccc4CCC32)cc(OC)c1OC (centres undefined)
inactive: T-47D breast 39.3% | BT-549 breast 103% | MDA-MB-435 melanoma 96.9% | SW-620 colon 93.9% | MCF7 breast 42.7% | HCT-116 colon 74.8% | HCC-2998 colon 110% | KM12 colon 80.4%

CCN(CC)c1ccc(/C=C2\Oc3ccc(O)c(I)c3C2=O)cc1
inactive: T-47D breast 55.1% | BT-549 breast 54.4% | MDA-MB-435 melanoma 16.7% | SW-620 colon 43.2% | MCF7 breast 26.9% | HCT-116 colon 33.9% | HCC-2998 colon 97.2% | KM12 colon 43.3%

COc1ccc2c(c1)[nH]c(=O)c1c3cccc(F)c3cn21
inactive: T-47D breast 63.9% | BT-549 breast 42.8% | SW-620 colon 27.2% | MCF7 breast 22.3% | HCT-116 colon 24.6% | HCC-2998 colon 31.9%
active: MDA-MB-435 melanoma -51.9% | KM12 colon 8.44%

Cc1c(C(N)=O)sc2c1c(=O)n(Cc1ccccc1)c1nnc(Nc3ccccc3)n21
inactive: T-47D breast 89% | BT-549 breast 123% | MDA-MB-435 melanoma 103% | SW-620 colon 108% | MCF7 breast 100% | HCT-116 colon 94.2% | HCC-2998 colon 110% | KM12 colon 93.6%

COc1ccc(-c2c(-c3cc(OC)c4c(c3)OCO4)noc2N)cc1
inactive: T-47D breast 37.3% | BT-549 breast 20.7% | SW-620 colon 21% | MCF7 breast 14.2% | HCC-2998 colon 15.8%
active: MDA-MB-435 melanoma -38.9% | HCT-116 colon 6.02% | KM12 colon 3.59%

CN1CCN(Cc2ccc(NC(=O)c3nc4ccc5[nH]ncc5c4c4c3CCC4)cc2C(F)(F)F)CC1
inactive: BT-549 breast 91.6%
active: T-47D breast -26.4% | MDA-MB-435 melanoma -91.4% | SW-620 colon -56.2% | MCF7 breast -29.7% | HCT-116 colon -94.2% | HCC-2998 colon -10.5% | KM12 colon -79.8%

CC(=O)Oc1cccc(S(=O)(=O)n2cc(C(=O)C(=O)Nc3ccncc3)c3ccccc32)c1
inactive: T-47D breast 73.6% | BT-549 breast 83.8% | MDA-MB-435 melanoma 38.5% | SW-620 colon 98% | MCF7 breast 79.5% | HCT-116 colon 76.6% | HCC-2998 colon 84.3% | KM12 colon 83.6%

CN(C)CC(C(=O)c1ccccc1)c1ccccc1 (centres undefined)
active: SW-620 colon -61.9% | HCT-116 colon -94.7%
inactive: T-47D breast 66.6% | BT-549 breast 23.3% | MDA-MB-435 melanoma 23.1% | MCF7 breast 10.5% | HCC-2998 colon 74.9% | KM12 colon 10.8%

CCn1c2ccccc2c2cc(NC(=O)Nc3ccc([N+](=O)[O-])cc3C)ccc21
inactive: T-47D breast 29.3% | BT-549 breast 79.2% | MDA-MB-435 melanoma 17.4% | SW-620 colon 51.9% | MCF7 breast 35.7% | HCT-116 colon 31.6% | HCC-2998 colon 10.5% | KM12 colon 26.5%

COc1cc2c(cc1OCCCN1CCN(CCCn3c4ccccc4c4ccccc43)CC1)N=C[C@@H]1CCCN1C2=O
active: T-47D breast -31.1% | BT-549 breast -84.1% | MDA-MB-435 melanoma -80.5% | SW-620 colon -83.2% | MCF7 breast -72% | HCT-116 colon -27.8% | HCC-2998 colon -86.3% | KM12 colon -64.7%

CCOC(=O)C1C(=O)C=C(c2ccc(OC)cc2)CC1c1sc(N(C)Cc2ccccc2)nc1Cl (centres undefined)
inactive: T-47D breast 64.2% | BT-549 breast 94.4% | MDA-MB-435 melanoma 85.1% | SW-620 colon 82.9% | MCF7 breast 83.5% | HCT-116 colon 71.9% | HCC-2998 colon 98.9% | KM12 colon 81.4%

O=[N+]([O-])c1ccc(OCCCOc2ccccc2)cc1
inactive: T-47D breast 110% | BT-549 breast 93.1% | MDA-MB-435 melanoma 99% | SW-620 colon 107% | MCF7 breast 93% | HCT-116 colon 97.4% | HCC-2998 colon 101% | KM12 colon 101%

COc1ccc(-c2nc(/C=N/Nc3cc(C)nc4ccc(Cl)cc34)c(C)o2)cc1
active: T-47D breast -38% | BT-549 breast -34.9% | MDA-MB-435 melanoma -97.1% | SW-620 colon -88.6% | MCF7 breast -80.2% | HCT-116 colon -86% | HCC-2998 colon -48.3% | KM12 colon -87%

COc1ccc2cc(-c3ccc(-c4ccc(C(=N)N)cc4)s3)ccc2c1
inactive: T-47D breast 91.2% | BT-549 breast 97.9% | MDA-MB-435 melanoma 108% | SW-620 colon 84.6% | MCF7 breast 73.2% | HCT-116 colon 71.3% | HCC-2998 colon 101% | KM12 colon 66.4%

CC(C)(C)Nc1c(-c2cccs2)nc2ncccn12
inactive: T-47D breast 93.1% | BT-549 breast 105% | MDA-MB-435 melanoma 107% | SW-620 colon 103% | MCF7 breast 93.8% | HCT-116 colon 98.6% | HCC-2998 colon 100% | KM12 colon 97.5%

COc1ccc2c(c1)[nH]c(=O)c1c3cc(C)c(C)cc3cn21
inactive: HCC-2998 colon 15.7%
active: T-47D breast -24.4% | BT-549 breast 0.0621% | MDA-MB-435 melanoma -60.8% | SW-620 colon -52.8% | MCF7 breast 3.58% | HCT-116 colon -35.9% | KM12 colon -87.7%

Cc1ccc(-c2csc(NC(=O)CCCCl)n2)cc1
inactive: T-47D breast 77.2% | BT-549 breast 98.1% | MDA-MB-435 melanoma 103% | SW-620 colon 107% | MCF7 breast 90.7% | HCT-116 colon 98.6% | HCC-2998 colon 103% | KM12 colon 95%

COc1cc(-c2nn(-c3cccc(NC(=O)Nc4ccc(Cl)c(C(F)(F)F)c4)c3)cc2-c2ccncc2)ccc1Cl
active: T-47D breast 0.618% | BT-549 breast 7.16% | MDA-MB-435 melanoma -52.3% | MCF7 breast 0.143% | HCT-116 colon 5.3% | HCC-2998 colon 8.88% | KM12 colon 2.88%
inactive: SW-620 colon 15.4%

O=C(Nc1ccc2c(c1)OCO2)C(=O)c1c[nH]c2cc(F)ccc12
inactive: T-47D breast 46.7% | BT-549 breast 70.3% | MDA-MB-435 melanoma 34.7% | SW-620 colon 34.3% | MCF7 breast 57.7% | HCT-116 colon 56.7% | HCC-2998 colon 25.3% | KM12 colon 27.1%

COc1ccc2[nH]c(=O)c3c4ccccc4cn3c2c1
active: MDA-MB-435 melanoma -23.3% | HCT-116 colon -28.9%
inactive: T-47D breast 44.6% | BT-549 breast 37.9% | SW-620 colon 13.3% | MCF7 breast 17.1% | HCC-2998 colon 31.3% | KM12 colon 10.4%

CC(C)CSc1nc(NN)c(C#N)c(-c2ccccc2)n1
inactive: T-47D breast 87% | BT-549 breast 96.2% | MDA-MB-435 melanoma 101% | SW-620 colon 99.3% | MCF7 breast 88.2% | HCT-116 colon 95.7% | HCC-2998 colon 95% | KM12 colon 81.3%

COc1ccc(Nc2[nH]n3c(=O)cc(-c4ccccc4)nc3c2C(=O)Nc2ccc(C)cc2)c(OC)c1
inactive: T-47D breast 83.8% | BT-549 breast 92.9% | MDA-MB-435 melanoma 96.8% | SW-620 colon 99.5% | MCF7 breast 99.6% | HCT-116 colon 84.2% | HCC-2998 colon 111% | KM12 colon 106%

CN(CCCCN(C[C@H]1Cc2ncccc2CN1)[C@H]1CCCc2cccnc21)C1CCC(F)(F)CC1
inactive: T-47D breast 99.2% | BT-549 breast 85.8% | MDA-MB-435 melanoma 108% | SW-620 colon 98.7% | MCF7 breast 83.7% | HCT-116 colon 71.1% | HCC-2998 colon 88.7% | KM12 colon 88%

Brc1cccc(-c2cc(-c3ccc4nccnc4c3)[nH]n2)c1
active: MDA-MB-435 melanoma -54.1% [25 µM] | HCT-116 colon 9.21% [25 µM]
inactive: T-47D breast 34.5% [25 µM] | BT-549 breast 65.5% [25 µM] | SW-620 colon 28.1% [25 µM] | MCF7 breast 14.1% [25 µM] | HCC-2998 colon 40.2% [25 µM] | KM12 colon 14.7% [25 µM]
